Source: the supplement of paper PMC10849652
Of roughly 7,900 targets only a part is listed; those with a hit were picked by preference. About 0.6% of all pairs of compound and target were hits. Values without a mark were called inactive.

Sequence of UniProt Q9NZC3 (Q9NZC3 whole entry, looked up): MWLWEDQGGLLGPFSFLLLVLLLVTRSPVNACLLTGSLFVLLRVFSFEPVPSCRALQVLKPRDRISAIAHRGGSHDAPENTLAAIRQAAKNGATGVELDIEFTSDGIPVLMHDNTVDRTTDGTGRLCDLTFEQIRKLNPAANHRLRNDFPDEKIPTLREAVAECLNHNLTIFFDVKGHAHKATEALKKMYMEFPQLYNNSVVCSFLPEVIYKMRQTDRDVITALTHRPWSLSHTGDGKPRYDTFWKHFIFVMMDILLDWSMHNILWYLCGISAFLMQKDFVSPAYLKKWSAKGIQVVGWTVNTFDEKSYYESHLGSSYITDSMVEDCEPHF
Sequence of UniProt Q10472 (Q10472 whole entry, looked up): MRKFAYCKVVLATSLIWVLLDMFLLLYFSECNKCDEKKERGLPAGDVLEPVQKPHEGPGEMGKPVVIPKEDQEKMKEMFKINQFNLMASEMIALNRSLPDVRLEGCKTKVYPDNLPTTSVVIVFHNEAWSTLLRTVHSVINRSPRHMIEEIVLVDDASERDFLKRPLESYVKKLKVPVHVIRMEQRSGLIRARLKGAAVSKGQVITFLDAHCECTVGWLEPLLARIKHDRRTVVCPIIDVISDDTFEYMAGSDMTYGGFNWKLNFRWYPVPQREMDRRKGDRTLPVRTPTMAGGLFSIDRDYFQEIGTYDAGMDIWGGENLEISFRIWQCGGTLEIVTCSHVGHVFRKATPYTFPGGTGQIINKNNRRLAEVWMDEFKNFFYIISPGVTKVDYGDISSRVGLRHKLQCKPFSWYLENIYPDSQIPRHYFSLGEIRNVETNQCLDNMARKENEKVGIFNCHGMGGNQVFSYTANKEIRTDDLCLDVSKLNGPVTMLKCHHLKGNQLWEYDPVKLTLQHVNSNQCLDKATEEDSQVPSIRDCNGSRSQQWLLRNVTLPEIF
Sequence of UniProt P16278 (P16278 whole entry, looked up): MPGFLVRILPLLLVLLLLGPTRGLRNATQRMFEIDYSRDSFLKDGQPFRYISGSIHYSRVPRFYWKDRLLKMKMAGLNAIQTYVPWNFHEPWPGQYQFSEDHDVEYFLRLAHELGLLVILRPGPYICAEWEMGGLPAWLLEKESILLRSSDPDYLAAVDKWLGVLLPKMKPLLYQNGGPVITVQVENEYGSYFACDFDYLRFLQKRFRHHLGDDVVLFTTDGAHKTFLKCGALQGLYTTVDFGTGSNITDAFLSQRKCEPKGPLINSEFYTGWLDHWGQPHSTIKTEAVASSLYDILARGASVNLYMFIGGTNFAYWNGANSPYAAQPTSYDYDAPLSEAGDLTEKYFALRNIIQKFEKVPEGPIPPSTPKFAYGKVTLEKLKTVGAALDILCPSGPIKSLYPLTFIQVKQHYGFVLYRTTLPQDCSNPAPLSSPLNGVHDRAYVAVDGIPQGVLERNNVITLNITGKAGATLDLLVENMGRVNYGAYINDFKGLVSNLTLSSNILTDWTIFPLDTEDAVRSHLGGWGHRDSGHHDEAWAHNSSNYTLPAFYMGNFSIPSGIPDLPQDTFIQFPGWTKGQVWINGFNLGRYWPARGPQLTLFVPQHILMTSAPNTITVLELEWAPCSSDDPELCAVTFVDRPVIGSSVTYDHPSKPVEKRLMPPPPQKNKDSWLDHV
Sequence of UniProt Q7Z4V5 (Q7Z4V5 whole entry, looked up): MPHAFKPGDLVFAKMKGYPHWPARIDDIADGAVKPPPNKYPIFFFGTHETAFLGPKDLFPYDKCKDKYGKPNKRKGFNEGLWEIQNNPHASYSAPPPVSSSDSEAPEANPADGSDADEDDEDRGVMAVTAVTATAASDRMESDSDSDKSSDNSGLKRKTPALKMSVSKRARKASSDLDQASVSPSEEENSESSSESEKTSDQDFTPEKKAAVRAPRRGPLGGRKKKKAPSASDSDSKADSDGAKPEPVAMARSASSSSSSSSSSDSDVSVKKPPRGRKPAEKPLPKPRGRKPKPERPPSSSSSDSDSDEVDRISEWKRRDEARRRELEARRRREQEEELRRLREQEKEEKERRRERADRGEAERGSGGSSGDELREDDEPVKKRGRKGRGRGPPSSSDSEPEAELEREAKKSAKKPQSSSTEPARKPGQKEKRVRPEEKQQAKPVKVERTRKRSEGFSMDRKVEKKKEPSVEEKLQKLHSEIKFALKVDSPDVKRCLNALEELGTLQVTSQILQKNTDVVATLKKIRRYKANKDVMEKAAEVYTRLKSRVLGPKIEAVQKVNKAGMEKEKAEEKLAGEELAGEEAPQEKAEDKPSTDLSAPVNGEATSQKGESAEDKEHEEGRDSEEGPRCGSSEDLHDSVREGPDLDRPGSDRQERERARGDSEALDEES
Sequence of UniProt Q9H0R8 (Q9H0R8 whole entry, looked up): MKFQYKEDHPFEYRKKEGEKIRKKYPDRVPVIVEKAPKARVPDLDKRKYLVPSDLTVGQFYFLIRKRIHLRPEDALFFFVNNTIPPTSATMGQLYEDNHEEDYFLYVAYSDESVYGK
Sequence of UniProt P00367 (P00367 whole entry, looked up): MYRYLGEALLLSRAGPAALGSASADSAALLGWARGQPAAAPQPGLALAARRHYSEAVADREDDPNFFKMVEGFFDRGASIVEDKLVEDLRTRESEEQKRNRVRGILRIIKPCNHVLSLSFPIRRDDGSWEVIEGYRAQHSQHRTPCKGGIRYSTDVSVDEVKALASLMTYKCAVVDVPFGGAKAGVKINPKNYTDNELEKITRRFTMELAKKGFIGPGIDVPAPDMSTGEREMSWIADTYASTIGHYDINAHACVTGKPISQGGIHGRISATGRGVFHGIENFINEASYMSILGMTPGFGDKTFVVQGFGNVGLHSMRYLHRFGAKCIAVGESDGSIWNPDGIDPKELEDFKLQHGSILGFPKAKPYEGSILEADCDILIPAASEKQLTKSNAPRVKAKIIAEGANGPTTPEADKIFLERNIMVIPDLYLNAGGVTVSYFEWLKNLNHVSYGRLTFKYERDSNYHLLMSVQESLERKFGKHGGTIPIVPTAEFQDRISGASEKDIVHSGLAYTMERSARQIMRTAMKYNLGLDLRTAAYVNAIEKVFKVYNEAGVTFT
Sequence of UniProt P49448 (P49448 whole entry, looked up): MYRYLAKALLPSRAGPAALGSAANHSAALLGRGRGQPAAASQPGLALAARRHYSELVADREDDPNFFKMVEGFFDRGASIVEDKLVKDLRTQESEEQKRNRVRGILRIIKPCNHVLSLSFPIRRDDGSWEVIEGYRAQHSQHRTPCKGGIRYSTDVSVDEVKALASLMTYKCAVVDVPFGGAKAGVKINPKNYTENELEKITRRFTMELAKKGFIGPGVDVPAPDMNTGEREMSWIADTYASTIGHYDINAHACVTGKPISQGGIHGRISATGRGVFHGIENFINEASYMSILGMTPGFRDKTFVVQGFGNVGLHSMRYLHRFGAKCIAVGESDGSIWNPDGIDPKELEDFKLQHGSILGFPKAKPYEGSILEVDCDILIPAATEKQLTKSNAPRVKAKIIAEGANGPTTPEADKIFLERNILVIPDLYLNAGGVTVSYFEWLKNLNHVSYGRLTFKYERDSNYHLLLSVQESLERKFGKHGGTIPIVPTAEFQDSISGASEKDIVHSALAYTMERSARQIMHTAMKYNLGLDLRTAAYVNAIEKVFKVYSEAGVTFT
Sequence of UniProt Q86VQ1 (Q86VQ1 whole entry, looked up): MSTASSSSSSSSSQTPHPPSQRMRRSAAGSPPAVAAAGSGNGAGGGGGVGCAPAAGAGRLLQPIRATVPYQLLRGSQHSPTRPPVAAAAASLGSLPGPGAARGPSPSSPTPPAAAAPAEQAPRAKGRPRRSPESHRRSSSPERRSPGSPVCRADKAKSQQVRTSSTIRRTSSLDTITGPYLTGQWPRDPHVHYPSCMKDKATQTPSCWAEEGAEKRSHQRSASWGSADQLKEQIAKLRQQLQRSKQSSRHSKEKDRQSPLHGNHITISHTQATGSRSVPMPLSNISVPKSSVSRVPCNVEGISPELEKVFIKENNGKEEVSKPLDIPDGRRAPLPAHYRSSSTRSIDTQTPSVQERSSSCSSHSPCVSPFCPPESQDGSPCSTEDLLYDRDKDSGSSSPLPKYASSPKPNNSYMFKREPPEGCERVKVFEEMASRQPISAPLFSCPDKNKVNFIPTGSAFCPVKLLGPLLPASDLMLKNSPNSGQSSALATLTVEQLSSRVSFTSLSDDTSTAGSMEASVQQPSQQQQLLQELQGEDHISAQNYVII
Sequence of UniProt O43824 (O43824 whole entry, looked up): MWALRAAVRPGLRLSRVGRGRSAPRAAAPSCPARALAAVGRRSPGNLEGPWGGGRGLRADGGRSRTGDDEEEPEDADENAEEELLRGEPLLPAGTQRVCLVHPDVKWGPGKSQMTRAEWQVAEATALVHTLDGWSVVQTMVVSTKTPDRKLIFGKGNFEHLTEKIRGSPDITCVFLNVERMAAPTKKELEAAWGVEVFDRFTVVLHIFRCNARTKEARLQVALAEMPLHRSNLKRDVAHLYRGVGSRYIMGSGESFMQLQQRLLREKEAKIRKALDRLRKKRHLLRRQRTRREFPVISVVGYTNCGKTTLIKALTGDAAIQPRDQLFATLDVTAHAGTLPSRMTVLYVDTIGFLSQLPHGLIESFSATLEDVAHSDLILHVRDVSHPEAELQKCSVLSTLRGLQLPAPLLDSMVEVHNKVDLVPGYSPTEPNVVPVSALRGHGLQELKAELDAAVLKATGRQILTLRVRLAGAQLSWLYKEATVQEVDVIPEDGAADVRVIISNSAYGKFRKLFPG
Sequence of UniProt Q86YM7 (Q86YM7 whole entry, looked up): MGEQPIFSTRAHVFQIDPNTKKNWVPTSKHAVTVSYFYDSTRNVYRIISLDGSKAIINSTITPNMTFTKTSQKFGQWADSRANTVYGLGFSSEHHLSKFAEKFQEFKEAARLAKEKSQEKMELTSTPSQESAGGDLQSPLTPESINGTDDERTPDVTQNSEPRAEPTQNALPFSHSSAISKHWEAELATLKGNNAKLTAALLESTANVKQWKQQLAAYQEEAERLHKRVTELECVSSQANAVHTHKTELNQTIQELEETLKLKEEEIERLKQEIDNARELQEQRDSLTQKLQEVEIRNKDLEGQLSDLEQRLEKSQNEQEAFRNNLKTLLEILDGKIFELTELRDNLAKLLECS

The targets below were run with C1=CC(=CC=C1C2=NC3=C(N2)C=C(C=C3)C(=O)N)OC4=CC=C(C=C4)Cl (assay: log2 fold change, soluble protein after heating vs DMSO (PISA); higher = thermal stabilisation; K562 cells, 10 uM, 30 min; active = over 0.2 and 3.5 SD of the protein, either way, in both replicates (recomputed)).
Procedure, shortened: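 K562 cells at 2×10^6 cells/mL were exposed to 10 μM compound for 30 min, then aliquots were heated for 3 min across 48°C-58°C, pooled, and extracted in PBS containing 0.5% NP-40 at 4°C. The supernatant after 21,000xg for 90 min was taken as soluble protein and measured by TMTpro 16plex LC-MS/MS with channel sums equalised. Thermal stability is reported relative to control samples, with values from duplicates. Fold changes are given on a log2 scale.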
GBF1 (UniProt Q92538) was tested, and the log2 fold change was -0.022.
Work on GABARAPL1 isoform 2 (UniProt Q9H0R8) yielded a log2 fold change of -0.029.
In the case of GPX4 (UniProt P36969), the log2 fold change is reported as 0.057.
HIP1 (UniProt O00291) showed a log2 fold change of -0.004.
Work on HNRNPUL1 (UniProt Q9BUJ2) yielded a log2 fold change of -0.012.
HIKESHI (UniProt Q53FT3) gave a log2 fold change of 0.003.
For FEN1 (UniProt P39748), the log2 fold change was 0.026.
GLCCI1 (UniProt Q86VQ1) gave a log2 fold change of -0.006.
With GID4 (UniProt Q8IVV7) the log2 fold change was 0.028.
Work on GTF2E2 (UniProt P29084) yielded a log2 fold change of -0.001.
FUT8 (UniProt Q9BYC5) gave a log2 fold change of -0.12.
In the case of HDHD2 (UniProt Q9H0R4), the log2 fold change is reported as 0.009.
Work on HTATIP2 isoform 3 (UniProt Q9BUP3) yielded a log2 fold change of -0.02.
For GTPBP6 (UniProt O43824), the log2 fold change was 0.01.
For FASTKD1 (UniProt Q53R41), the log2 fold change was -0.051.
GLB1 (UniProt P16278) gave a log2 fold change of -0.006.
IFITM3 (UniProt Q01628) gave a log2 fold change of 0.042.
In the case of GDE1 (UniProt Q9NZC3), the log2 fold change is reported as 0.019.
GLS isoform 3 (UniProt O94925) showed a log2 fold change of -0.094.
H2AFX (UniProt P16104) showed a log2 fold change of 0.072.
GLUD2 (UniProt P49448) was tested, and the log2 fold change was 0.036.
In the case of HSD17B12 (UniProt Q53GQ0), the log2 fold change is reported as 0.346 (active).
In the case of HK2 (UniProt P52789), the log2 fold change is reported as 0.
GYS1 (UniProt P13807) showed a log2 fold change of -0.066.
In the case of FARS2 (UniProt O95363), the log2 fold change is reported as 0.061.
HDGFL2 (UniProt Q7Z4V5) was tested, and the log2 fold change was -0.006.
In the case of GSTM4 (UniProt Q03013), the log2 fold change is reported as -0.002.
Target ICMT (UniProt O60725) has a log2 fold change of -0.001.
ICAM1 (UniProt P05362) gave a log2 fold change of 0.018.
For HIST2H3A (UniProt Q71DI3), the log2 fold change was -0.028.
Work on IFT80 isoform 3 (UniProt Q9P2H3) yielded a log2 fold change of 0.013.
GALNT1 (UniProt Q10472) showed a log2 fold change of 0.022.
Target GLRX3 (UniProt O76003) has a log2 fold change of -0.037.
GLUD1 (UniProt P00367) gave a log2 fold change of 0.026.
HOMER1 (UniProt Q86YM7) was tested, and the log2 fold change was 0.016.
